About 7,900 targets were measured; listed, in parts, are those with a hit and a random draw of the rest. About 0.6% of all pairs of compound and target were hits.
compound: COc1cc2nc(-c3cc(F)ccc3O)nc(N[C@@H]3CNC[C@H]3C(C)(C)O)c2cc1OC; assay: log2 fold change, soluble protein after heating vs DMSO (PISA); higher = thermal stabilisation; K562 cells, 10 uM, 30 min; active = over 0.2 and 3.5 SD of the protein, either way, in both replicates (recomputed)
In short: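 Soluble protein was quantified by TMTpro 16plex LC-MS/MS after channel sums were equalised. It was obtained as the supernatant after 21,000xg for 90 min from pooled aliquots of K562 cells (2×10^6 cells/mL, 10 μM compound, 30 min) heated for 3 min across 48°C-58°C and extracted in PBS with 0.5% NP-40 at 4°C. Thermal stability values are relative to control samples and come from duplicates. They are given as log2 fold changes.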

Sequence of UniProt Q53GQ0 (Q53GQ0 whole entry, looked up): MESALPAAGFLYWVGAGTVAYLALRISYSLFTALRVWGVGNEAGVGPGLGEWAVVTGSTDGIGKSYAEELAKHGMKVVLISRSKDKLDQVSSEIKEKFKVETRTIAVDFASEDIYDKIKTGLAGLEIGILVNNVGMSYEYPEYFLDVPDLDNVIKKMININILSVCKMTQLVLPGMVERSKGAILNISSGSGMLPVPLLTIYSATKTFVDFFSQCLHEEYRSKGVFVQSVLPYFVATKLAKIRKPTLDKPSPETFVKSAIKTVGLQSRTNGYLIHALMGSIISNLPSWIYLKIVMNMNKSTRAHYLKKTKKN
Sequence of UniProt Q53FT3 (Q53FT3 whole entry, looked up): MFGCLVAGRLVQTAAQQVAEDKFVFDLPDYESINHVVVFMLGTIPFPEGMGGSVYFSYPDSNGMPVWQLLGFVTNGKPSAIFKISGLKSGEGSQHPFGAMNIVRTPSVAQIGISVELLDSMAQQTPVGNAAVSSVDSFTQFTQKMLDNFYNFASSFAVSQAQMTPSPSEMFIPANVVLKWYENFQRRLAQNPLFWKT
Sequence of UniProt Q03013 (Q03013 whole entry, looked up): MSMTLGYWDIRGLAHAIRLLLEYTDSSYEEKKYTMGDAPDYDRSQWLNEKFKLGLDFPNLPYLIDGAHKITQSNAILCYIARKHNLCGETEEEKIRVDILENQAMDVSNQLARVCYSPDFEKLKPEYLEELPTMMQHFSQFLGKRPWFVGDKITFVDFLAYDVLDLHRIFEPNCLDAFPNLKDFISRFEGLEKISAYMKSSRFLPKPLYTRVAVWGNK
Sequence of UniProt P04066 (P04066 whole entry, looked up): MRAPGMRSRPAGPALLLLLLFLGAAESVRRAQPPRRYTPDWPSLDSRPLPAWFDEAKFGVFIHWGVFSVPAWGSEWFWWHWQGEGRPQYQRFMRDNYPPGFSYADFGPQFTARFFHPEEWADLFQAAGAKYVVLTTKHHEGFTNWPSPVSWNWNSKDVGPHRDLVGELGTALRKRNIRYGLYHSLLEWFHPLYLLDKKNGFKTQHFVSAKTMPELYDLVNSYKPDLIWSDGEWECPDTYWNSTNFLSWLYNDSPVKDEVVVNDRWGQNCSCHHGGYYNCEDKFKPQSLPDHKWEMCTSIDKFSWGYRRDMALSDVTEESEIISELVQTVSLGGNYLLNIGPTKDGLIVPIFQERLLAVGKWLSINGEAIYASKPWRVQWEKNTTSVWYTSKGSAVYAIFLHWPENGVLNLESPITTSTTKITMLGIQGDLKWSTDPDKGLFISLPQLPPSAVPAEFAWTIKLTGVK
Sequence of UniProt Q9UKN8 (Q9UKN8 whole entry, looked up): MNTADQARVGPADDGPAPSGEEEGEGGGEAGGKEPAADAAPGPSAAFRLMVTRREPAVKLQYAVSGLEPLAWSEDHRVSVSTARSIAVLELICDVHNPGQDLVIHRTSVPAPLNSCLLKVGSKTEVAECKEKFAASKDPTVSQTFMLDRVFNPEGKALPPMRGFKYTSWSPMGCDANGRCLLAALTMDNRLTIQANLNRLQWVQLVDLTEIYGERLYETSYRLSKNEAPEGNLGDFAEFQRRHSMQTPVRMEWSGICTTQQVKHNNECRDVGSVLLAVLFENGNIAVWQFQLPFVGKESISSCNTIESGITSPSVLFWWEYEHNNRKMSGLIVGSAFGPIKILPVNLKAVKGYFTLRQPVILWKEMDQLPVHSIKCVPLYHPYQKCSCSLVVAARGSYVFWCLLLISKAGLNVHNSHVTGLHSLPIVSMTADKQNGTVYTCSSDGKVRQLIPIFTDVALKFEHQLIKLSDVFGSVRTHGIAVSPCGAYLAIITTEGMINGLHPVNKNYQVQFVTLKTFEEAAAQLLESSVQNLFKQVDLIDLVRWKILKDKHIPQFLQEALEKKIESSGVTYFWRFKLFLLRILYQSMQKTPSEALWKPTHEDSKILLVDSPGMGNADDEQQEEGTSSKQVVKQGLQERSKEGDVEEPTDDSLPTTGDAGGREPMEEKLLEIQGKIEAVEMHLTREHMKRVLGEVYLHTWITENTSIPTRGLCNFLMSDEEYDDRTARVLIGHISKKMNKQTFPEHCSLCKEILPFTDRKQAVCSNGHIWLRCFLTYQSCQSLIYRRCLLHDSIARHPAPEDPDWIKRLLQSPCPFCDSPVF
Sequence of UniProt P0CL80 (P0CL80 whole entry, looked up): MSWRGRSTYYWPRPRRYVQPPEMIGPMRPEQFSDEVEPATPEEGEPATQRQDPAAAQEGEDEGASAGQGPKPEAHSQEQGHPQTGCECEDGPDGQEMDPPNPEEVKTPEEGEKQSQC
Sequence of UniProt Q5SSJ5 (Q5SSJ5 whole entry, looked up): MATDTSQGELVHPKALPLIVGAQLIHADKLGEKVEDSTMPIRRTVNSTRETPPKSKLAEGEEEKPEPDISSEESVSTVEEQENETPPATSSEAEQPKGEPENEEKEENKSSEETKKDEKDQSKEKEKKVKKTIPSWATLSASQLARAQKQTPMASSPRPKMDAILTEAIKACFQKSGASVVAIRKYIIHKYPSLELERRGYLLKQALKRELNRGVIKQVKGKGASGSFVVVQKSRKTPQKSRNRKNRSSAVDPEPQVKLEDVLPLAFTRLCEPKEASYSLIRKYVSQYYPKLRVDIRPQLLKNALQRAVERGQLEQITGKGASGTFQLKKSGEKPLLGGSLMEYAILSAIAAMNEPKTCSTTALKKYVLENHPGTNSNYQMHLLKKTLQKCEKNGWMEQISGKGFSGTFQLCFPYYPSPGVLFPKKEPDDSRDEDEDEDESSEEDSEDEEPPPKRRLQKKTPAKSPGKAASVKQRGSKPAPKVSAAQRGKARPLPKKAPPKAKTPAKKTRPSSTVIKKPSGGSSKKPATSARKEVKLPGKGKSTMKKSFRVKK
Sequence of UniProt Q96I24 (Q96I24 whole entry, looked up): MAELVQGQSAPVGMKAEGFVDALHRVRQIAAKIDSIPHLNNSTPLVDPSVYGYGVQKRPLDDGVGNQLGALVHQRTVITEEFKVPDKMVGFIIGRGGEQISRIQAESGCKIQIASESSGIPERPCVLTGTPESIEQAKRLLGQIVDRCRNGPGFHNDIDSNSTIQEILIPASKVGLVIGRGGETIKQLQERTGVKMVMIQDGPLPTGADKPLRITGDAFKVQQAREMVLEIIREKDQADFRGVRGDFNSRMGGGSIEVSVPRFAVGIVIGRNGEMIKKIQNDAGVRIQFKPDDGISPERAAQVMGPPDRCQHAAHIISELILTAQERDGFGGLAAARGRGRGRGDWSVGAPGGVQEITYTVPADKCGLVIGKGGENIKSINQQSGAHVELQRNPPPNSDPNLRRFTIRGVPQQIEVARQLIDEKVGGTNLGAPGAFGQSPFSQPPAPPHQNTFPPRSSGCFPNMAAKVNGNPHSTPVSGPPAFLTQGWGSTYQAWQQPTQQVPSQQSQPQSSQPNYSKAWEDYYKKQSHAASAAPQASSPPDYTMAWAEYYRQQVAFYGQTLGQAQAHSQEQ
Sequence of UniProt Q14C86 (Q14C86 whole entry, looked up): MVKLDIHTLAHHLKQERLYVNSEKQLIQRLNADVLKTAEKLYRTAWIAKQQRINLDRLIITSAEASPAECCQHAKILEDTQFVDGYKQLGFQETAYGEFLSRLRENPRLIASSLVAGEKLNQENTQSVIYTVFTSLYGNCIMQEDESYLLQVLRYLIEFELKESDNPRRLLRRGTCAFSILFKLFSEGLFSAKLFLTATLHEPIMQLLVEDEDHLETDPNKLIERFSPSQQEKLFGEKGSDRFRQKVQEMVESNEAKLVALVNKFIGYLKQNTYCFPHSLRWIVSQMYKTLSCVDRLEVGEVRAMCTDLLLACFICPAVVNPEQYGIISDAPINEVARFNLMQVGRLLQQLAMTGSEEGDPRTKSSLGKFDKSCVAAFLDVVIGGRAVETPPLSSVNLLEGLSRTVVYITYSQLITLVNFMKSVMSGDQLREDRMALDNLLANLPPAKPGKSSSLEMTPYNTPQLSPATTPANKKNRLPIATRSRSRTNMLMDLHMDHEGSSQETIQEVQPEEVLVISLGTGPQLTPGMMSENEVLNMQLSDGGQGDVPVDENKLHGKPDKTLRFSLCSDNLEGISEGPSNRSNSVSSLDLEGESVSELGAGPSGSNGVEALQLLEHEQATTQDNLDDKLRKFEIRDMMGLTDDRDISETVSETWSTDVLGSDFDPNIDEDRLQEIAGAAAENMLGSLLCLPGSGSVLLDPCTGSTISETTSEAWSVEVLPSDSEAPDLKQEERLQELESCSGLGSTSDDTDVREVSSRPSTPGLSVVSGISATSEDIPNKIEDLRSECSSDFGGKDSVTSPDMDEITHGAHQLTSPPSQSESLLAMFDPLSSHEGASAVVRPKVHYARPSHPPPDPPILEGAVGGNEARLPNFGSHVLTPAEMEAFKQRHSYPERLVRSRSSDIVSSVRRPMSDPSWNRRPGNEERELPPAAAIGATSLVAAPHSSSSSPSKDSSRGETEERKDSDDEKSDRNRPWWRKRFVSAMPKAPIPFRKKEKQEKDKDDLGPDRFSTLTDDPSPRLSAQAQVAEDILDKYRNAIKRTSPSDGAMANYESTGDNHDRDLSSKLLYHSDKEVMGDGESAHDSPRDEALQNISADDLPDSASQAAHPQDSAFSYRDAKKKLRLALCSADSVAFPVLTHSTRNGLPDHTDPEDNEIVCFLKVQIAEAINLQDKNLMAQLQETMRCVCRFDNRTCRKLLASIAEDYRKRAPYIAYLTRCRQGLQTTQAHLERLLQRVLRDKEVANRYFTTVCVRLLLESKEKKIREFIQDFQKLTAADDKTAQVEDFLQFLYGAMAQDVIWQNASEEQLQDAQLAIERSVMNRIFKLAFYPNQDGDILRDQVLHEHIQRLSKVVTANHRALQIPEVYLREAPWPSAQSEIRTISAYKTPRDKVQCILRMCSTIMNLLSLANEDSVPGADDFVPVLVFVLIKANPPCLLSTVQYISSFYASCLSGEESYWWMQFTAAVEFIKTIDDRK
Sequence of UniProt Q7Z4H3 (Q7Z4H3 whole entry, looked up): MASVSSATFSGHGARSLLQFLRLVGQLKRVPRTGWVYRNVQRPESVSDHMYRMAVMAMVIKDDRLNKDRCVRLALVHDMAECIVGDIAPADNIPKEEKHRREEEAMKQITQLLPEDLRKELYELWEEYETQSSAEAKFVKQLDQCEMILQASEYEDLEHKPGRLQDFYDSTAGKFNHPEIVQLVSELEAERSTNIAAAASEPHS

log2 fold change, inactive:
GAPVD1 isoform 6 (UniProt Q14C86) -0.048, IDH3A (UniProt P50213) -0.009, GALNT4 (UniProt Q8N4A0) 0.011, HMOX2 (UniProt P30519) 0.036, HIP1R (UniProt O75146) 0.027, GBF1 (UniProt Q92538) 0.025, HSD17B12 (UniProt Q53GQ0) 0.135, GABPA (UniProt Q06546) -0.134, HTATIP2 isoform 3 (UniProt Q9BUP3) -0.131, HDDC2 (UniProt Q7Z4H3) -0.05, HLTF (UniProt Q14527) 0.081, GATD1 (UniProt Q8NB37) 0.018, HP1BP3 (UniProt Q5SSJ5) -0.053, GTF3C4 (UniProt Q9UKN8) 0.007, FUCA1 (UniProt P04066) -0.113, FAM91A1 (UniProt Q658Y4) -0.003, GLRX3 (UniProt O76003) 0.012, GAGE12F (UniProt P0CL80) -0.02, HDGFL2 (UniProt Q7Z4V5) -0.013, GMEB2 (UniProt Q9UKD1) 0.053, GLYR1 (UniProt Q49A26) -0.092, FNTA (UniProt P49354) -0.01, IFI30 (UniProt P13284) -0.133, GABARAPL2 (UniProt P60520) 0.033, HIKESHI (UniProt Q53FT3) 0.067, GSTM4 (UniProt Q03013) 0.084, FIS1 (UniProt Q9Y3D6) 0.061, IDI1 isoform 2 (UniProt Q13907) 0.007, HNRNPH1 (UniProt P31943) -0.192, HIST2H3A (UniProt Q71DI3) -0.106, FHOD1 (UniProt Q9Y613) 0.186, GLUD1 (UniProt P00367) -0.001, FBXO7 (UniProt Q9Y3I1) 0.082, HIC2 (UniProt Q96JB3) -0.386, FUBP3 (UniProt Q96I24) 0.165
